Some test systems named below: SR leukemia; RPMI-8226 leukemia; OVCAR-8 ovarian; OVCAR-5 ovarian; OVCAR-4 ovarian; SK-OV-3 ovarian; IGROV1 ovarian; OVCAR-3 ovarian; HS 578T breast; NCI/ADR-RES ovarian; T-47D breast; BT-549 breast; MDA-MB-435 melanoma; SW-620 colon; MCF7 breast; HCT-116 colon; HCC-2998 colon; KM12 colon.
Assay in all cases: NCI-60 one-dose screen, 48 h (100 = growth as untreated, 0 = no growth, -100 = all killed)
What all share (details): 10 µM unless noted

The record followed here is PubChem BioAssay (NCI).

Where “and” joins values, the source holds several entries; their conditions need not be identical. Equal entries are not always repeated. This is part of a sample that, as a whole, favours compounds with a hit. Of some 83,000 tested, about 20% had one in any assay.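 Results are percent growth after 48 hours of single-concentration exposure. 100 means growth as in untreated cells, lower positive values show inhibition; negative values down to -100 show cell death.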 Calls of active or inactive are those of the source. How the source made its calls: active means growth percent below 10; inactive means the rest.

In the case of `CC(O)CCNC(c1ccccc1)C(O)c1ccccc1` (stereo not drawn), the growth with SR leukemia was 105% (inactive); in the assay with RPMI-8226 leukemia, 89.7% (inactive); in the assay with OVCAR-8 ovarian, 104% (inactive); in the assay with OVCAR-5 ovarian, 109% (inactive); with OVCAR-4 ovarian it was 107% (inactive); in the assay with SK-OV-3 ovarian it was 107% (inactive). The growth is 95.9% (inactive) in the assay with IGROV1 ovarian; 132% (inactive) in the assay with OVCAR-3 ovarian; 110% (inactive) with HS 578T breast; 110% (inactive) in the assay with NCI/ADR-RES ovarian; 99.2% (inactive) with T-47D breast; 110% (inactive) in the assay with BT-549 breast. For the same compound, the growth with MDA-MB-435 melanoma is 112% (inactive); with SW-620 colon, 110% (inactive); in the assay with MCF7 breast it was 99.9% (inactive); with HCT-116 colon, 100% (inactive); in the assay with HCC-2998 colon it was 111% (inactive); in the assay on KM12 colon, 114% (inactive).

`CCCCCCCCCCCCCCCCC(=O)O`: the growth in the assay on SR leukemia is 94.3% (inactive); in the assay with RPMI-8226 leukemia, 99.4% (inactive); in the assay with OVCAR-8 ovarian, 103% (inactive); in the assay on OVCAR-5 ovarian, 117% (inactive); in the assay with OVCAR-4 ovarian, 106% (inactive); in the assay with SK-OV-3 ovarian, 116% (inactive). Moreover, the growth in the assay with IGROV1 ovarian is 107% (inactive); in the assay on OVCAR-3 ovarian it was 115% (inactive); in the assay with HS 578T breast, 100% (inactive); in the assay with NCI/ADR-RES ovarian, 100% (inactive); with T-47D breast, 104% (inactive); in the assay with BT-549 breast it was 112% (inactive). Also, the growth with MDA-MB-435 melanoma is 109% (inactive); in the assay with SW-620 colon, 105% (inactive); with MCF7 breast, 93.9% (inactive); in the assay with HCT-116 colon it was 101% (inactive); with HCC-2998 colon it was 96.8% (inactive); in the assay with KM12 colon, 105% (inactive).

Consider `O=C(NC(=O)c1ccc(F)c(Cl)c1)NC1CC1`, for which the growth with SR leukemia is 91.4% (inactive); in the assay with RPMI-8226 leukemia, 98% (inactive) and 102% (inactive); with OVCAR-8 ovarian it was 98.8% (inactive) and 103% (inactive); in the assay with OVCAR-5 ovarian it was 109% (inactive) and 105% (inactive); with OVCAR-4 ovarian, 119% (inactive) and 93.4% (inactive); in the assay with SK-OV-3 ovarian, 114% (inactive) and 105% (inactive). Further, the growth in the assay with IGROV1 ovarian was 113% (inactive) and 109% (inactive); in the assay with OVCAR-3 ovarian it was 104% (inactive) and 107% (inactive); in the assay with HS 578T breast, 102% (inactive) and 96.6% (inactive); in the assay on NCI/ADR-RES ovarian, 107% (inactive) and 103% (inactive); with T-47D breast, 91.8% (inactive); with BT-549 breast it was 107% (inactive) and 109% (inactive). For the same compound, the growth in the assay on MDA-MB-435 melanoma was 114% (inactive) and 102% (inactive); in the assay with SW-620 colon, 104% (inactive) and 100% (inactive); in the assay with MCF7 breast, 100% (inactive) and 89.6% (inactive); in the assay with HCT-116 colon, 104% (inactive) and 105% (inactive); in the assay with HCC-2998 colon, 96.2% (inactive) and 106% (inactive); with KM12 colon, 105% (inactive) and 101% (inactive).

As for `COc1ccccc1OCC(O)CO` (stereo not drawn), the growth is 116% (inactive) and 124% (inactive) in the assay on SR leukemia; 76.7% (inactive) in the assay with RPMI-8226 leukemia; 115% (inactive) and 104% (inactive) with OVCAR-8 ovarian; 103% (inactive) with OVCAR-5 ovarian; 110% (inactive) and 101% (inactive) with OVCAR-4 ovarian; 106% (inactive) and 121% (inactive) in the assay on SK-OV-3 ovarian. In addition, the growth with IGROV1 ovarian is 123% (inactive) and 114% (inactive); in the assay on OVCAR-3 ovarian it was 107% (inactive) and 125% (inactive); in the assay on HS 578T breast, 61.7% (inactive) and 107% (inactive); in the assay with NCI/ADR-RES ovarian it was 100% (inactive) and 107% (inactive); with T-47D breast, 91.4% (inactive) and 105% (inactive); with BT-549 breast it was 107% (inactive). For the same compound, the growth in the assay on MDA-MB-435 melanoma was 76.7% (inactive) and 96.1% (inactive); in the assay with SW-620 colon, 101% (inactive) and 109% (inactive); in the assay with MCF7 breast it was 94.1% (inactive) and 105% (inactive); with HCT-116 colon, 106% (inactive) and 102% (inactive); with HCC-2998 colon, 95% (inactive) and 86.1% (inactive); in the assay with KM12 colon, 98% (inactive) and 108% (inactive).

On to `NCCSSC/C=C\CSSCCN`, for which the growth with SR leukemia was 107% (inactive); in the assay with RPMI-8226 leukemia, 94.9% (inactive); in the assay with OVCAR-8 ovarian, 97% (inactive); in the assay on OVCAR-5 ovarian it was 121% (inactive); in the assay with OVCAR-4 ovarian it was 103% (inactive); with SK-OV-3 ovarian, 99.8% (inactive). Besides, the growth with IGROV1 ovarian is 115% (inactive); with OVCAR-3 ovarian, 109% (inactive); in the assay on HS 578T breast it was 93% (inactive); in the assay on NCI/ADR-RES ovarian, 107% (inactive); with T-47D breast it was 86.4% (inactive); with BT-549 breast, 100% (inactive). For the same compound, the growth with MDA-MB-435 melanoma is 105% (inactive); in the assay on SW-620 colon, 102% (inactive); in the assay with MCF7 breast, 97.2% (inactive); in the assay on HCT-116 colon it was 94.3% (inactive); in the assay with HCC-2998 colon, 112% (inactive); with KM12 colon, 102% (inactive).

In the case of `O=C1CCC(=O)N1CC1CC2CCC1C2` (stereo not drawn), the growth with SR leukemia is 84.7% (inactive) and 78.9% (inactive); in the assay with RPMI-8226 leukemia, 71.3% (inactive) and 114% (inactive); with OVCAR-8 ovarian, 98.8% (inactive) and 96.1% (inactive); with OVCAR-5 ovarian, 93.8% (inactive) and 90.8% (inactive); with OVCAR-4 ovarian, 91.1% (inactive) and 97.4% (inactive); with SK-OV-3 ovarian, -56.3% (active) and 84% (inactive). For the same compound, the growth with IGROV1 ovarian was 105% (inactive) and 107% (inactive); with OVCAR-3 ovarian it was 106% (inactive) and 101% (inactive); with HS 578T breast, 115% (inactive) and 102% (inactive); with NCI/ADR-RES ovarian, 110% (inactive) and 104% (inactive); with T-47D breast, 100% (inactive) and 79.2% (inactive); with BT-549 breast, 90.1% (inactive). The growth in the assay with MDA-MB-435 melanoma is 93.3% (inactive) and 95.9% (inactive); with SW-620 colon, 104% (inactive) and 100% (inactive); in the assay with MCF7 breast it was 99% (inactive) and 95.9% (inactive); in the assay on HCT-116 colon, 106% (inactive) and 90.5% (inactive); with HCC-2998 colon it was 106% (inactive); in the assay on KM12 colon it was 107% (inactive) and 100% (inactive).
